Compound activity from PubChem.
NOMO-1 viab – STK33 inhibitor candidate reducing NOMO-1 cell viability. NOMO-1 AML viability, CellTiter-Glo luminescence, 72 h. inhibition, % (concentration not given with the values). 37,000 compounds, 7.5% hits. AID 2330; in the data active = inhibition above about 80%
MITF inhib – blocks MITF activity. TRPM1 promoter luciferase, luminescence, 24 h. inhibition, % (test concentration not listed). 37,000 compounds, 0.28% hits; in the data active = inhibition above about 85%;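 note: human melanocyte line stably carrying TRPM1 promoter luciferase reporter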
PD-1 reversal – reversal of PD-1 mediated T-cell inhibition; 29,000 tested, under 10 active; activation, % (concentration not given with the values); primary human CD4 T cells, PD-L1 beads, CellTiter-Glo 96 h; call rule not given here;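 note: 0% = median vehicle wells and 100% = positive control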
Hedgehog inh – Sonic Hedgehog pathway inhibition. Shh-LIGHT2 Gli-luciferase reporter, 30 h. inhibition, % (test concentration not listed). 22,000 compounds, 2.1% hits;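 active = mean inhibition across valid replicates above about 65%, limit read from the data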;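 note: pathway switched on by Shh-conditioned medium diluted 1 in 25 in low serum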
YB-1 expression – YB-1 expression inhibition; 30,000 compounds, 0.37% hits; U2OS, qRT-PCR YB-1 vs CDIP delta delta Cp, 16 h; hits give high values; zero = DMSO, each unit about twofold; delta delta Cp (YB-1 minus CDIP) (no concentration beside the values);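 active = delta delta Cp rounded down to an integer at or above 3, about 3 SD of DMSO wells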;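 note: higher means less YB-1 transcript or more CDIP transcript relative to DMSO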
* hit, by the source's call; u = inconclusive; x = no result shown. Compounds with a hit are over-represented: about 7.4% of the library has one in this group of screens.

SMILES	NOMO-1 viab	MITF inhib	PD-1 reversal	Hedgehog inh	YB-1 expression
COc1ccc(NC(=O)Nc2cccc3c2O[C@@H](CN(C)Cc2ccc(C(F)(F)F)cc2)[C@@H](C)CN([C@H](C)CO)C3=O)cc1	45	9	-3	2	-0.39
C[C@@H]1CN([C@H](C)CO)C(=O)c2cc(NC(=O)C3CC3)ccc2O[C@H]1CN(C)C(=O)NC1CCCCC1	19	-2	0	-11	-0.021
C[C@@H]1CN([C@H](C)CO)C(=O)Cc2cc(N(C)C)ccc2O[C@@H]1CN(C)Cc1ccc(C(=O)O)cc1	25	-3	0	-16	0.089
Cc1ccc(-c2nn(CC(=O)Nc3ccc(C)cc3C)c(=O)c3ccccc23)cc1	111*	12	-3	x	x
Cc1ccc(S(=O)(=O)Nc2ccc3c(c2)CC(=O)N([C@H](C)CO)C[C@@H](C)[C@@H](CN(C)Cc2ccc(C(F)(F)F)cc2)O3)cc1	114*	-1	-2	14	-0.28
O=C1C2=C(NC(=S)NC2c2ccccc2)c2ccccc21 (centres undefined)	114*	60	-11	16	-0.18
CNC[C@H]1Oc2ccc(NC(=O)Nc3ccc(OC)cc3)cc2CC(=O)N([C@@H](C)CO)C[C@H]1C	12	-5	x	-22	-0.081
Cc1ccc(N(C(C)C(=O)Nc2c(C)cccc2C)S(C)(=O)=O)cc1 (centres undefined)	13	-6	0	x	x
C[C@H](CO)N1C[C@H](C)[C@H](CN(C)Cc2ccc(C(F)(F)F)cc2)Oc2c(NC(=O)c3ccc(-c4nccs4)cc3)cccc2C1=O	98*	63	x	-19	0.0057
COc1ccc(-c2nc3cc(C(C)C)ccc3o2)cc1NC(=O)COc1ccccc1C	106*	-20	0	x	x
C[C@H](CO)N1C[C@H](C)[C@H](CN(C)C(=O)NC2CCCCC2)Oc2ccc(NS(=O)(=O)c3ccc(Cl)cc3)cc2CC1=O	-8	3	0	-9	-0.053
CCn1c2ccccc2c2cc(NC(=O)CSc3nnnn3-c3ccccc3)ccc21	4	24	x	x	x
O=C(c1cccc(Cl)c1)N1CCCC1	-1	-19	0	-8	-0.33
Cc1ccc(C(=O)N(Cc2nc(-c3ccc(Cl)cc3)no2)C(C)C)cc1[N+](=O)[O-]	12	18	1	x	x
C[C@H](CO)N1C[C@H](C)[C@H](CN(C)C(=O)Nc2ccc(F)cc2)Oc2c(NC(=O)Nc3cccc4ccccc34)cccc2C1=O	124*	u	-10	28	-0.093
COc1ccc(NC(=O)N(C)C[C@H]2Oc3ccc(NC(=O)NC4CCCCC4)cc3C(=O)N([C@@H](C)CO)C[C@H]2C)cc1	22	-4	1	-25	-0.47
COc1cccc(S(=O)(=O)N2CCCC2C(=O)O)c1 (centres undefined)	6	-17	1	x	x
C[C@@H]1CN([C@@H](C)CO)C(=O)Cc2cc(NC(=O)C3CCCCC3)ccc2O[C@@H]1CN(C)Cc1ccc(Oc2ccccc2)cc1	95*	10	x	u	0.11
CCn1c2ccccc2c2cc(NS(=O)(=O)c3ccccc3)ccc21	136*	49	-1	x	0.045
C[C@@H]1CN([C@H](C)CO)C(=O)c2cccc(NC(=O)Nc3ccc4c(c3)OCO4)c2O[C@@H]1CN(C)Cc1ccc2c(c1)OCO2	10	-20	x	-34	-0.061
Cc1ccc(OCC(=O)Nc2sc(C)c(C)c2C(N)=O)cc1	30	-38	x	x	x
C[C@H](CO)N1C[C@H](C)[C@H](CN(C)Cc2ccc(-c3ccccc3)cc2)Oc2c(NC(=O)Nc3ccc(C(F)(F)F)cc3)cccc2C1=O	82*	-8	-2	-68	0.57
C=C1C(=O)O[C@H]2[C@H]1[C@@H](OC(=O)/C(C)=C/C)C(OC(C)=O)/C(C(=O)OC)=C\CC[C@@]1(C)O[C@H]21 (some centres undefined)	119*	45	-12	-313	-0.27
C[C@@H]1CCCCO[C@H](CN(C)CC2CCCCC2)[C@@H](C)CN([C@H](C)CO)C(=O)c2cc(NC(=O)Nc3cccc4ccccc34)ccc2O1	128*	1	-9	30	0.52
